Screens as filed in PubChem.
FMDV antiviral – blocks foot and mouth disease virus; FMDV antiviral cell-based qHTS; Potency, µM (doses to about 57.9 µM), inactives show top-dose activity change, negative = inhibition, hits mostly inhibitors; 410,000 compounds, 1.2% hits; AID 1159524; calls by dose curve; tested in HEK293T cells; note: read-out not given here; nearly all actives have a fitted effect of over 45% in size
LASV entry inh – Lassa virus entry inhibition; Potency, µM (highest dose often 37.9 µM), inactives show top-dose activity change, negative = inhibition, hits mostly inhibitors; Lassa virus pseudotype entry inhibition, cell reporter; 300,000 compounds, 1.2% hits; calls by dose curve; tested in HEK293 cells; note: nearly all actives have a fitted effect of over 50% in size
VACV Venus inh – vaccinia inhibition (Venus reporter); Vaccinia virus Venus reporter expression, fluorescence; Potency, µM (doses to about 36.5 µM), inactives show top-dose activity change, negative = inhibition, hits mostly inhibitors; AID 720580; 330,000 compounds, 0.46% hits; calls by dose curve; tested in A549 cells; note: nearly all actives have a fitted effect of over 30% in size
Marburg entry inh – blocks Marburg virus binding to or entry into cells. Potency, µM (top dose mostly 37.8 µM), without a hit: at the highest dose activity change, negative = inhibition, usual class: inhibitors. Marburg virus pseudotyped entry inhibition, cell reporter. 300,000 compounds, 1.8% hits; calls by dose curve; tested in HEK293 cells
Vaccinia mCherry – vaccinia inhibition (mCherry reporter). Vaccinia virus mCherry reporter infection, fluorescence. Potency, µM (top dose mostly 36.5 µM), without a hit: at the top dose activity change, negative = inhibition, most hits filed as inhibitors. 310,000 compounds, 0.63% hits; calls by dose curve; tested in A549 cells; note: nearly all actives have a fitted effect of over 35% in size
Active calls of the source: *; i = inactive; ? = inconclusive; · = not tested or not shown; [ ] = remark or other dose. Shown are actives, neighbours in structure and some others; about 3.2% of the full set was active somewhere. % is set by controls: 0 for no effect and ±100 for the full control effect; potency is the fitted concentration of half-maximal effect.

SMILES	FMDV antiviral	LASV entry inh	VACV Venus inh	Marburg entry inh	Vaccinia mCherry
CCCC(C(=O)Nc1cccc(S(=O)(=O)N2CCCC2)c1)c1ccccc1 (stereo not given)	-3%	7.1µM*	-14%	?	?
COc1ccc(C2NCCc3c2[nH]c2ccccc32)cc1CN1CCc2cc(OC)c(OC)cc2C1C (stereo not given)	-15%	·	-12%	·	?
O=C1c2ccccc2C(=O)N1CCCc1cn(C[C@H]2CC[C@@H]([C@@H]3CC[C@H](Cn4cc(CCCN5C(=O)c6ccccc6C5=O)nn4)O3)O2)nn1	-18%	·	6%	·	-13%
Oc1ccc(Cl)cc1-c1cc(-c2ccccc2Cl)[nH]n1	38%	-4%	·	-1%	·
COc1ccc(/C=N/Nc2cc(N(C)C)nc(N(C)C)n2)cc1	?	?	-29%	4.5µM*	-23%
CCOC(=O)OC[C@H]1O[C@H](c2ccc(C(C)=O)cc2)C=C[C@@H]1Oc1ccc(-c2ccccc2)cc1	·	·	·	3%[14.2 µM]	·
CCOc1ccc(/C=C/C(=O)OCC(=O)NCCc2ccc(OCC)c(OCC)c2)cc1OC	-26%	1%	-11%	0%	-11%
CCOc1ccc2nc(NC(=O)Cn3cnc4c3c(=O)n(C)c(=O)n4C)sc2c1	7%	4%	·	17%	·
O=C1[C@H](Oc2ccccc2)[C@@H](c2ccccc2)N1c1ccncc1	16µM*	·	?	·	-24%
CN(N=O)c1cc(O)ccc1O	·	16µM*	·	?	·
CCCN1C(=O)c2ccccc2NC1c1ccc(OC)cc1O (stereo not given)	?	1.6µM*	-14%	?	·
Cc1ccc(N2CC(C(=O)Nc3cccnc3)CC2=O)cc1Cl (stereo not given)	-5%	14%	-3%	-6%[46.1 µM]	13%
O=c1c2ccccc2nc(/C=C\c2ccccc2[N+](=O)[O-])n1-c1ccccc1O	?	7.9µM*	?	?	?
COC(=O)c1cc2sccc2n1Cc1ccc(F)cc1	-20%	-4%[46.1 µM]	-15%	·	-12%
OC(COc1ccccc1)CN1CCCCC1 (stereo not given)	-6%	-9%	0%	6%	-28%
Cc1ccc(N2C(=O)NC(=O)/C(=C\C=C\c3ccco3)C2=O)cc1	20µM*	·	·	·	·
Ic1ccc(/C=C2\C=Cc3ccccc32)cc1	·	·	-8%	·	-17%
CCCCCNC(=O)c1cccc(S(=O)(=O)N2CC3(C)CC2CC(C)(C)C3)c1 (stereo not given)	8%	13µM*	?	?	?
COc1ccc(C(=O)Nc2ccc3nc4n(c(=O)c3c2)CCCCC4)cc1OC	-16%	1%[46.1 µM]	-7%	28%[46.1 µM]	-9%
O=C(c1ccc(F)cc1)C1CCN(CCn2c(=O)[nH]c3ccccc3c2=O)CC1	-14%	0%	-19%	11µM*	-1%
COCCSc1ncnc2c1oc1nc3c(cc12)COC(C)(C)C3	28%	·	·	2%	·
Cc1cc(N/N=C/c2cccc(F)c2)nc(NCc2ccccc2)n1	6%	?	?	16µM*	?
COc1ccc(/C=C/C(=O)c2cc(F)ccc2OC(=O)c2ccccc2C)cc1OC	25µM*	?	?	5.2µM*	?
COc1ccc(OCc2ccc(C(=O)NN)cc2)cc1	5%	5%	·	-2%	·
O=C(N/N=C/c1cc([N+](=O)[O-])ccc1O)c1cc(-c2ccccc2)nc2ccccc12	-28%	8.9µM*	-10%	2.5µM*	?
Clc1ccccc1-c1nnc2n1-c1ccccc1SC2	0%	4%	-12%	-8%[46.1 µM]	i
Cc1cc(Cc2cc(C)c(O)c(CO)c2)cc(CO)c1O	-27%	?	-26%	?	5.6µM*
C=CCn1c(SCC(=O)c2ccccc2)nnc1-c1cc2ccccc2o1	40µM*	-26%	-28%	?	·
CCn1c(NCc2ccccc2NS(=O)(=O)c2ccc(C)cc2)nc2ccccc21	-1%	?	?	21µM*	?
O=C(CSc1ccccn1)Nc1nonc1[N+](=O)[O-]	32µM*	·	·	·	·
